Test results: PubChem BioAssay (EPA / NIEHS)
Results filed as inconclusive are left out. Calls of active or inactive are those of the source. The calls were made as follows, unless noted: active = hit-call score of the fitted dose curve at least 0.9, where 1 is the maximum; inactive = score below 0.9.

Assays:
[1] = ACEA_ER_80hr: ACEA Biosciences xCELLigence Real-Time Cell Analysis on Estrogen Receptor Agonism for Proliferation (AID 2282667; active = hit-call score of the fitted dose curve at least 0.9, where 1 is the maximum); conditions: T47D proliferation, impedance (xCELLigence), 80 h
Method in brief: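 T-47D cells monitored by electrical impedance (xCELLigence) with compound present throughout; 80 h timepoint, positive-direction fitting versus DMSO. Eight-point 1:4 dilutions from 100 uM final, duplicate plates.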

[2] = ATG_CRE_CIS: Attagene CIS-FACTORIAL HepG2 Assay for human cAMP Responsive Element (CRE) binding protein 3 (AID 2282926); conditions: HepG2 CRE cis-reporter, Attagene multiplexed mRNA; actives raise or lower the signal
Method in brief: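 Induced reporter mRNA from a CRE cis element, measured in HepG2 among many multiplexed units at 24 h. Detection used RT-PCR plus capillary electrophoresis of fluorescent fragments; DMSO served as negative control.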

[3] = biological target: CCAAT/enhancer-binding protein beta (Homo sapiens) (UniProt P17676); assay: ATG_C_EBP_CIS: Attagene CIS-FACTORIAL HepG2 Assay for human CCAAT/Enhancer Binding Protein (C/EBP) beta (AID 2282927); conditions: HepG2 Attagene cis-factorial transcription factor reporter; actives raise or lower the signal
Method in brief: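 HepG2, transient MRTU transfection, 24 h treatment. RT-PCR plus CE fluorescence; DMSO negative control, bidirectional fit.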

[4] = ATG_CMV_CIS: Attagene CIS-FACTORIAL HepG2 Assay for human CMV (Internal Marker) (AID 2282928); conditions: HepG2 CMV promoter reporter, transcription factor profiling; actives raise or lower the signal;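 also: endpoint acts as a background internal control marker rather than a target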
Method in brief: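 Reporter transcripts from transfected HepG2 cells are isolated after 24 h of chemical dosing, reverse-transcribed and amplified. Fragments labeled with 6-FAM are cut with HpaI and quantified by capillary electrophoresis; DMSO defines baseline.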

[5] = ATG_DR4_LXR_CIS: Attagene CIS-FACTORIAL HepG2 Assay for human Liver X Receptor (LXR), DR4 submotif (AID 2282929); conditions: HepG2 Attagene DR4 cis-reporter, mRNA transcription; actives raise or lower the signal
Method in brief: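 After transient transfection with multiplexed cis-promoter reporter units, HepG2 cells received test chemicals for 24 h. Reporter mRNA induction, detected by fluorescence after RT-PCR and capillary electrophoresis, was scored relative to DMSO.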

[6] = biological target: Aryl hydrocarbon receptor (Homo sapiens) (UniProt P35869); assay: ATG_Ahr_CIS: Attagene CIS-FACTORIAL HepG2 Assay for human Aryl Hydrocarbon Receptor (Ahr) (AID 2282930); conditions: HepG2 AhR cis-factorial reporter transcription; actives raise or lower the signal
Method in brief: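 Endogenous factor activity is tracked through cis-promoter reporter units transfected into HepG2 cells. Transcript levels at 24 h are read by fluorescent RT-PCR and capillary electrophoresis, with activity in either direction scored relative to DMSO.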

[7] = ATG_AP_1_CIS: Attagene CIS-FACTORIAL HepG2 Assay for human Activator Protein 1 (AP-1) (AID 2282931); conditions: HepG2 Attagene cis-factorial AP-1 reporter mRNA; actives raise or lower the signal
Method in brief: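 After 24 h incubation with test chemical, RNA from transfected HepG2 cells was reverse-transcribed, amplified, fluorescently labelled and digested before capillary electrophoresis. Reporters were driven by cis-regulatory promoters; activity fitted bidirectionally versus DMSO.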

[8] = ATG_AP_2_CIS: Attagene CIS-FACTORIAL HepG2 Assay for human Activator Protein 2 (AP-2) (AID 2282932); conditions: HepG2 AP-2 cis-reporter, Attagene transcription factor profiling; actives raise or lower the signal
Method in brief: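 Read-out: fluorescent reporter mRNA via RT-PCR and capillary electrophoresis, 24 h post-dose in transiently transfected HepG2. Endogenous factors drive cis-promoter reporters; gain or loss of signal fitted bidirectionally against DMSO.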

[9] = ATG_BRE_CIS: Attagene CIS-FACTORIAL HepG2 Assay for human Bone Morphogenetic Protein (BMP) Response Element (BRE) (AID 2282933); conditions: HepG2 BMP response element reporter, Attagene transcription factor profiling; actives raise or lower the signal
Method in brief: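 Fluorescence-labelled reporter cDNA fragments, separated by capillary electrophoresis, gave the signal for this component of a 52-readout multiplex. HepG2 cells were transfected, exposed to chemicals for 24 h, and compared with DMSO using bidirectional fitting.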

[10] = biological target: Retinoic acid receptor alpha (Homo sapiens) (UniProt P10276); assay: ATG_DR5_RAR_CIS: Attagene CIS-FACTORIAL HepG2 Assay for human Retinoic Acid Receptor Alpha (RARE), DR5 submotif (AID 2282934); conditions: HepG2 Attagene cis-factorial RARE DR5 reporter, mRNA; actives raise or lower the signal;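 as to AC50: reporter responds to endogenous RAR alpha beta and gamma in HepG2 not RARA alone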
Method in brief: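 After 24 h of chemical exposure, transiently transfected HepG2 cells were lysed for total RNA; the DR5-regulated reporter transcript was quantified via RT-PCR and capillary electrophoresis, with activity fitted bidirectionally against DMSO.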

[11] = ATG_E_Box_CIS: Attagene CIS-FACTORIAL HepG2 Assay for human Enhancer Box (E-box) (AID 2282936); conditions: HepG2 E-box cis-reporter transcription, actives raise or lower the signal
Method in brief: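 Transiently transfected HepG2, endogenous TF-driven reporters, 24 h dosing. Readout: RT-PCR plus capillary electrophoresis of fluorescent reporter fragments. Gain or loss of signal fitted bidirectionally against DMSO baseline.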

[12] = ATG_M_61_CIS: Attagene CIS-FACTORIAL HepG2 Assay for M61 Transcription Factor (Internal Marker) (AID 2282937); conditions: HepG2 Attagene CIS-FACTORIAL M61 internal marker reporter; actives raise or lower the signal
Method in brief: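 Using transiently transfected HepG2 liver cells, reporter transcript levels were assessed 24 h post-dosing by RT-PCR and capillary electrophoresis. Changes in either direction were fitted relative to DMSO controls.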

[13] = ATG_EGR_CIS: Attagene CIS-FACTORIAL HepG2 Assay for human Early Growth Response 1 (EGR1) (AID 2282938); conditions: HepG2 Attagene CIS-FACTORIAL EGR reporter mRNA; actives raise or lower the signal
Method in brief: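 Fluorescent capillary-electrophoresis signal of reporter cDNA fragments serves as read-out. HepG2 cells bear transiently transfected cis-promoter reporter units and are exposed 24 h; gain- or loss-of-signal is fitted against DMSO.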

[14] = ATG_M_19_CIS: Attagene CIS-FACTORIAL HepG2 Assay for M19 Transcription Factor (Internal Marker) (AID 2282939); conditions: HepG2 Attagene CIS-FACTORIAL M19 internal marker reporter; actives raise or lower the signal
Method in brief: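 HepG2, MRTU transient transfection, 24 h dosing. Total RNA → RT-PCR → 6-FAM primer extension → HpaI digest → CE fluorescence. Bidirectional curve fit, DMSO negative control.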

[15] = ATG_ERE_CIS: Attagene CIS-FACTORIAL HepG2 Assay for Estrogen Response Element (ERE) (AID 2282940); conditions: HepG2 ERE cis-reporter, Attagene RNA transcript; actives raise or lower the signal
Method in brief: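 After a 24 h chemical treatment, RNA from reporter-transfected HepG2 cells is reverse-transcribed, PCR-amplified and fluorescently labelled. Fragments separated by capillary electrophoresis give reporter signal; DMSO serves as negative control.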

[16] = ATG_Ets_CIS: Attagene CIS-FACTORIAL HepG2 Assay for human Erythroblast Transformation Specific (ETS) (AID 2282941); conditions: HepG2 ETS cis-reporter transcription, actives raise or lower the signal
Method in brief: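 Bidirectional fit versus DMSO of reporter mRNA signal, detected by RT-PCR and capillary electrophoresis in HepG2 cells transiently transfected with cis-element reporters and dosed 24 h.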

[17] = ATG_FoxO_CIS: Attagene CIS-FACTORIAL HepG2 Assay for human Forkhead box O (FoxO) (AID 2282943); conditions: HepG2 Attagene cis-reporter, FoxO element, mRNA; actives raise or lower the signal
Method in brief: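 Transfected HepG2 reporter cells exposed to test chemical for 24 h; reporter RNA measured by reverse transcription, PCR and fluorescent capillary electrophoresis; curves fitted for increases and decreases against DMSO.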

[18] = ATG_GATA_CIS: Attagene CIS-FACTORIAL HepG2 Assay for human GATA Binding Protein (AID 2282944); conditions: HepG2 GATA cis-element reporter, Attagene multiplex mRNA; actives raise or lower the signal
Method in brief: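 Cells: HepG2, transiently transfected with cis-regulated reporter transcription units. Exposure: 24 h. Detection: RT-PCR plus capillary electrophoresis of FAM-labeled fragments. Analysis: bidirectional, DMSO as baseline.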

[19] = biological target: Transcription factor E2F1 (Homo sapiens) (UniProt Q01094); assay: ATG_E2F_CIS: Attagene CIS-FACTORIAL HepG2 Assay for human E2F Transcription Factor 1 (AID 2282935); conditions: HepG2 Attagene cis-reporter, E2F reporter RNA transcripts; actives raise or lower the signal
Method in brief: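 Transient MRTU transfection of HepG2; 24 h compound exposure; RNA → oligo(dT) RT → PCR → FAM label → HpaI cut → CE fluorescence. Gain/loss of signal fit against DMSO.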

[20] = biological target: Hepatocyte nuclear factor 3-beta (Homo sapiens) (UniProt Q9Y261); assay: ATG_FoxA2_CIS: Attagene CIS-FACTORIAL HepG2 Assay for human Forkhead box A2 (FOXA2) (AID 2282942); conditions: HepG2 cis-reporter transcription factor activity, 24 h; actives raise or lower the signal
Method in brief: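 Fluorescence signal of reporter cDNA fragments, separated by capillary electrophoresis, reflects endogenous transcription factor activity in transfected HepG2 after 24 h. Both increases and decreases fitted against DMSO.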

Sequence of Aryl hydrocarbon receptor (Homo sapiens) (P35869 whole entry, looked up): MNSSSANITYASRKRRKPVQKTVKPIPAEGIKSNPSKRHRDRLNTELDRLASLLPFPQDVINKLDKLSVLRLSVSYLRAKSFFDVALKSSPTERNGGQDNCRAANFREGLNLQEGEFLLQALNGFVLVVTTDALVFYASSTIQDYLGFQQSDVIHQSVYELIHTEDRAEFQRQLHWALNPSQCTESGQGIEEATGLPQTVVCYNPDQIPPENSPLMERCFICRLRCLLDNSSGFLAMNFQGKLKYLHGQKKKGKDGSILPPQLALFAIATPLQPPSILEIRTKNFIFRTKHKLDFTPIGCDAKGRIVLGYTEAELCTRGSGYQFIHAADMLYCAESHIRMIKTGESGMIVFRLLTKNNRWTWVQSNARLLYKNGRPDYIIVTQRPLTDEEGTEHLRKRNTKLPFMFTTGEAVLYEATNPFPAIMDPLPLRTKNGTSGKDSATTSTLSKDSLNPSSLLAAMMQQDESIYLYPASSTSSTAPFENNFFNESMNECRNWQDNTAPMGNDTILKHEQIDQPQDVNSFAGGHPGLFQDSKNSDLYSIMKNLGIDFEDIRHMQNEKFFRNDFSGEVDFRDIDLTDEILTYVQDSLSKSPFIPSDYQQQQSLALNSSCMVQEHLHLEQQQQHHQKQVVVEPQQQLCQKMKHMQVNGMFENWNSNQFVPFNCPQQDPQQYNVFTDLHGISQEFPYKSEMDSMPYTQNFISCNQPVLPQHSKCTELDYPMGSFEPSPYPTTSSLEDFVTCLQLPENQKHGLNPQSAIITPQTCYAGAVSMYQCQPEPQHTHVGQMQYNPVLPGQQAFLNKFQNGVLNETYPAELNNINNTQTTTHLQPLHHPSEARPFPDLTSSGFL
Sequence of Hepatocyte nuclear factor 3-beta (Homo sapiens) (Q9Y261 whole entry, looked up, the tested form may be a part): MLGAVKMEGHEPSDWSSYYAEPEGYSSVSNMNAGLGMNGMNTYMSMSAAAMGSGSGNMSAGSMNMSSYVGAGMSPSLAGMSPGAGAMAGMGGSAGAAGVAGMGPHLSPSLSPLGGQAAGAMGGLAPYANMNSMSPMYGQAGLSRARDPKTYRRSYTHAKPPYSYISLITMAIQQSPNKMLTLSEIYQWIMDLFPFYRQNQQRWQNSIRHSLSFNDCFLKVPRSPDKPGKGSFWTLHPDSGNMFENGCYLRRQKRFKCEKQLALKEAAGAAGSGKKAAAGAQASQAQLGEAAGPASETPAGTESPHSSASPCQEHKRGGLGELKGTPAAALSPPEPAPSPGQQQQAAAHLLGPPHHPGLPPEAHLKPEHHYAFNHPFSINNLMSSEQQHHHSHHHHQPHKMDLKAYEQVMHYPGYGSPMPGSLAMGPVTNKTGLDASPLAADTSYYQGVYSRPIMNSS
Sequence of CCAAT/enhancer-binding protein beta (Homo sapiens) (P17676 whole entry, looked up): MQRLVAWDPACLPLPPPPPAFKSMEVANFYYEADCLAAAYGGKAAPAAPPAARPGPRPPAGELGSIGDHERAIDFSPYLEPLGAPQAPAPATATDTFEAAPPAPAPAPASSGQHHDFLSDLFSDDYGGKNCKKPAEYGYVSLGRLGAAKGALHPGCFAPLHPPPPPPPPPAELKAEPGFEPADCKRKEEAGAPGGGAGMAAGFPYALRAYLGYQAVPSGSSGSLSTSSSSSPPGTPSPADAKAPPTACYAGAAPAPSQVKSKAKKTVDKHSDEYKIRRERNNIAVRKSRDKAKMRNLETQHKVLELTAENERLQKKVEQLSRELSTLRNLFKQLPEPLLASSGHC
Sequence of Transcription factor E2F1 (Homo sapiens) (Q01094 whole entry, looked up): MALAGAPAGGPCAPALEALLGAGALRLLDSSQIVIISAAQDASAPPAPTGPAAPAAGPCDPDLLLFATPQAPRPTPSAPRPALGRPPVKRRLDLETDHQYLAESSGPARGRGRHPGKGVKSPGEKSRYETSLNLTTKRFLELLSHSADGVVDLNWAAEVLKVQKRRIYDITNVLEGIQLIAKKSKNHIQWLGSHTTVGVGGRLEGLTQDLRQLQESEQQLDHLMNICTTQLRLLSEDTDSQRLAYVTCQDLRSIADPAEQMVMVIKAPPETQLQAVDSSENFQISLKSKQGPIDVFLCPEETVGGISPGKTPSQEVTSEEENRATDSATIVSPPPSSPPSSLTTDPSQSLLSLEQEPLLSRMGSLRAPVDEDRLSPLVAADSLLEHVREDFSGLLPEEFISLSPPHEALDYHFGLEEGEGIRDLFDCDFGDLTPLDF
Sequence of Retinoic acid receptor alpha (Homo sapiens) (P10276 whole entry, looked up): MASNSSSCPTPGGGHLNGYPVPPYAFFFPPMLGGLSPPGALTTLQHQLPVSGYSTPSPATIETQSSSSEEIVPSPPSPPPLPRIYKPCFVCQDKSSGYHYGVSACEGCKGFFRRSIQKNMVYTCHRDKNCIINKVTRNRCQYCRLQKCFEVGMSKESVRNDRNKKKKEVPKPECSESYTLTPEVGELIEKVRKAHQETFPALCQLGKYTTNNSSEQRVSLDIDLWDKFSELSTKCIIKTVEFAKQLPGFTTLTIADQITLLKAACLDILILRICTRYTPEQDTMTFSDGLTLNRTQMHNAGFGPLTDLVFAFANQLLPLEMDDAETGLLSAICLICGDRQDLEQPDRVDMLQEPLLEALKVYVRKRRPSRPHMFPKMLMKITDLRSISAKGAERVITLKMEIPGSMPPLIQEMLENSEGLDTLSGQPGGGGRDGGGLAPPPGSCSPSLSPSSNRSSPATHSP

Structure (SMILES): CCC[Si](OC)(OC)OC
- outcome [1]: inactive
- outcome [2]: inactive
- outcome [3]: inactive
- outcome [4]: inactive
- outcome [5]: inactive
- outcome [6]: inactive
- outcome [7]: inactive
- outcome [8]: inactive
- outcome [9]: inactive
- outcome [10]: inactive
- outcome [11]: inactive
- outcome [12]: inactive
- outcome [13]: inactive
- outcome [14]: inactive
- outcome [15]: inactive
- outcome [16]: inactive
- outcome [17]: inactive
- outcome [18]: inactive

Structure (SMILES): CC(C)C(=O)OCCc1ccccc1
- outcome [1]: inactive
- outcome [2]: inactive
- outcome [3]: inactive
- outcome [4]: inactive
- outcome [5]: inactive
- outcome [6]: inactive
- outcome [7]: inactive
- outcome [8]: inactive
- outcome [9]: inactive
- outcome [10]: inactive
- outcome [11]: inactive
- outcome [12]: inactive
- outcome [14]: inactive
- outcome [15]: inactive
- outcome [16]: inactive
- outcome [17]: inactive

Structure (SMILES): c1ccc(Nc2cccc3ccccc23)cc1
- outcome [1]: inactive
- AC50 [2]: 48.3 µM (active)
- AC50 [3]: 45.7 µM (active)
- AC50 [4]: 33.4 µM (active)
- outcome [5]: inactive
- outcome [6]: inactive
- AC50 [7]: 53.7 µM (active)
- outcome [8]: inactive
- AC50 [9]: 49.2 µM (active)
- AC50 [10]: 33.4 µM (active)
- AC50 [19]: 33.4 µM (active)
- outcome [12]: inactive
- AC50 [13]: 46.8 µM (active)
- AC50 [15]: 2.06 µM (active)
- AC50 [16]: 33.4 µM (active)
- outcome [20]: inactive
- AC50 [17]: 53.2 µM (active)
- outcome [18]: inactive

Structure (SMILES): C=CC(=O)OCCCCCCCCCC
- outcome [1]: inactive
- outcome [2]: inactive
- outcome [3]: inactive
- outcome [4]: inactive
- outcome [5]: inactive
- outcome [6]: inactive
- outcome [7]: inactive
- outcome [8]: inactive
- outcome [9]: inactive
- AC50 [10]: 46 µM (active)
- outcome [19]: inactive
- outcome [11]: inactive
- outcome [12]: inactive
- outcome [14]: inactive
- outcome [15]: inactive
- outcome [16]: inactive
- outcome [17]: inactive
- outcome [18]: inactive

Structure (SMILES): CC(=O)OCC=C(C)C
- outcome [1]: inactive
- outcome [2]: inactive
- outcome [3]: inactive
- outcome [4]: inactive
- outcome [5]: inactive
- outcome [6]: inactive
- outcome [7]: inactive
- outcome [8]: inactive
- outcome [9]: inactive
- outcome [10]: inactive
- outcome [11]: inactive
- outcome [12]: inactive
- outcome [13]: inactive
- outcome [14]: inactive
- outcome [15]: inactive
- outcome [16]: inactive
- outcome [20]: inactive
- outcome [17]: inactive

Structure (SMILES): c1ccc2cnccc2c1
- outcome [1]: inactive
- outcome [2]: inactive
- outcome [3]: inactive
- outcome [4]: inactive
- outcome [5]: inactive
- AC50 [6]: 61.1 µM (active)
- outcome [7]: inactive
- outcome [8]: inactive
- outcome [9]: inactive
- outcome [10]: inactive
- outcome [11]: inactive
- outcome [12]: inactive
- outcome [13]: inactive
- outcome [14]: inactive
- outcome [15]: inactive
- outcome [16]: inactive
- outcome [20]: inactive
- outcome [17]: inactive
- outcome [18]: inactive

Structure (SMILES): C=CCCCCCCCCOC(C)=O
- outcome [1]: inactive
- outcome [2]: inactive
- outcome [3]: inactive
- outcome [4]: inactive
- outcome [5]: inactive
- outcome [6]: inactive
- outcome [7]: inactive
- outcome [8]: inactive
- outcome [9]: inactive
- outcome [10]: inactive
- outcome [19]: inactive
- outcome [12]: inactive
- outcome [13]: inactive
- outcome [15]: inactive
- outcome [16]: inactive
- outcome [20]: inactive
- outcome [17]: inactive
- outcome [18]: inactive

Structure (SMILES): CC(=O)OCc1ccccc1
- outcome [1]: inactive
- outcome [2]: inactive
- outcome [3]: inactive
- outcome [4]: inactive
- outcome [5]: inactive
- outcome [6]: inactive
- outcome [7]: inactive
- outcome [8]: inactive
- outcome [9]: inactive
- outcome [10]: inactive
- outcome [12]: inactive
- outcome [13]: inactive
- outcome [14]: inactive
- outcome [15]: inactive
- outcome [16]: inactive
- outcome [20]: inactive
- outcome [17]: inactive
- outcome [18]: inactive
